Screen size: about 16,000 compounds; about 5,700 (36%) were called active. Not shown: some 24% with an inconclusive outcome. Calls follow the shape of the dose curve; as a rule, active = well fitted curve in the direction sought with a large enough effect; inconclusive = small, poorly fitted or top-dose-only effect, or effect the other way; inactive = no such curve, though single readings can be large or run the other way. The list shows a part of the results.
% is scaled to controls: 0 for no effect and ±100 for the full control effect.

Chain of Cytochrome P450 1A2 (Homo sapiens) (P05177 whole entry, looked up): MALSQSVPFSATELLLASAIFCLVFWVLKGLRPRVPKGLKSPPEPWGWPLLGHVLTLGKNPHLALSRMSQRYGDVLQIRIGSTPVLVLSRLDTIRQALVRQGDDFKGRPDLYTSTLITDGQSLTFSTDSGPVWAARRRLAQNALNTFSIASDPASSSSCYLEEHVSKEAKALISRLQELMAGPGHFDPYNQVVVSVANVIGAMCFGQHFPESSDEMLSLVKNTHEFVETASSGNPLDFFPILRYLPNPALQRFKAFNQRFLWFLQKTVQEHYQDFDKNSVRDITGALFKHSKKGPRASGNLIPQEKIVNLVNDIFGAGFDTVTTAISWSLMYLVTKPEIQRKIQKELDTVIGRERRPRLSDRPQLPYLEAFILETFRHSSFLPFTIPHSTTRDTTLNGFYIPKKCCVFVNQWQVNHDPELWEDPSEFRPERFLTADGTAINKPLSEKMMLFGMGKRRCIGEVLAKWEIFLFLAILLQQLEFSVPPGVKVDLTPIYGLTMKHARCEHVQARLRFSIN

The assay has as its target Cytochrome P450 1A2 (Homo sapiens) (UniProt P05177). The assay is described as follows: Cytochrome panel assay with activity outcomes. The note with it: recombinant CYP, pro-luciferin dealkylation, luminescence, p450-cyp1a2; series mostly up to 57.1 µM.
On to `CCNc1ncc2nc(-c3cccc(C#N)c3)c(=O)n(C)c2n1`, for which the AC50 is 2510 nM (active).
For `C=CCN1CCN(c2nc3ccccc3nc2C#N)CC1`, the concentration at half-maximal activity (AC50) is 100 nM (active).
Still for that read-out and setting: as for `CC(C)CN(CC(C)C)C1=N/C(=C\c2ccco2)C(=O)N1c1ccccc1`, the entry is “inactive”.
The same measure, in the same setting: as for `CNc1ncnc2c1ncn2[C@H]1C[C@@H](OP(=O)(O)O)[C@H](COP(=O)(O)O)O1`, the entry is “inactive”; as for `COC(=O)c1ccccc1NC(=O)c1ccc(COc2ccc(C)c(C)c2)o1`, 2820 nM (active).
For `O=C(N/N=C/c1ccco1)c1ccccn1`, the concentration at half-maximal activity (AC50) is 6310 nM (active).
For the compound `COc1ccc(-c2csc3c2[N+]2=CCC=C2C3=O)cc1`, the concentration at half-maximal activity (AC50) is 501 nM (active).
On the same count and under the same terms, as for `Cc1cc(O)c(/C=N/Nc2cccc(Cl)c2)c(=O)o1`, the figure is 2240 nM (active); as for `Cn1c(SC2=CS(=O)(=O)c3ccccc32)nc2ccccc21`, 6310 nM (active).
The same measure, in the same setting: as for `Cc1cc(C)n(-c2nc(NCC(C)O)c3c4c(sc3n2)COC(C)(C)C4)n1` (stereo not given), the figure is 8910 nM (active).
As for `FC(F)(F)c1ccccc1-c1ccc2ncnc(NCc3cccnc3)c2c1`, the AC50 was 1000 nM (active).
With `O=C1CCCC=C1[C@@H](O)C1CCCCC1`, the activity, negative = inhibition is -1.29% [at 11.4 µM] (inactive).
Consider `COc1ccc(C(=O)c2ccccc2)cc1Br`, for which the AC50 was 10000 nM (active).
Still for that read-out and setting: as for `NS(=O)(=O)c1ccc(CCNC(=O)C2CCCN2C(=O)OCc2ccccc2)cc1` (stereo not given), the entry is “inactive”.
As to `CCCCCSc1nncc(=O)[nH]1`, the AC50 result is “inactive”.
Still for that read-out and setting: as for `CCOC(=O)c1c(C)nc2c(c1-c1ccccc1)C(=O)CC(C)(C)C2`, the figure is 14100 nM (active).
The same measure, in the same setting: as for `Cn1cc(-c2nc3cncnc3n(C3CC3)c2=O)c2ccccc21`, the figure is 200 nM (active); as for `Cc1cc(Cl)ccc1Oc1ncc(-c2ccc(Cl)cc2)cn1`, 794 nM (active).
As for `Cc1ccc(C(=O)N2CCN(C3c4cccc5cccc(c45)C3NS(=O)(=O)c3ccccc3)CC2)cc1` (stereo not given), the AC50 result was “inactive”.
Still for that read-out and setting: as for `Cc1ccc(N=Cc2cc(C)n(C3CCCC3)c2C)cc1`, the figure is 10000 nM (active).
Turning to `c1cncc(-c2ccc3ncnc(N4CCNCC4)c3c2)c1`, the half-maximal activity concentration (AC50) is 1260 nM (active).
On the same count and under the same terms, as for `C[C@@](N)(Cc1ccc(O)c(O)c1)C(=O)O`, the entry is “inactive”; as for `Cc1ccc(C)c(NC(=O)C2(C)CC3c4ccccc4C2c2ccccc23)c1` (stereo not given), “inactive”; as for `Cc1ccccc1NC(=S)NC(=O)c1cc(-c2ccccc2)nc2ccccc12`, 14100 nM (active).
Take `Cc1cccc(NC(=O)c2onc3c2CCCC3)c1C`: the AC50 was 2240 nM (active).
The same measure, in the same setting: as for `COc1ccccc1NC(=O)Cn1cncc1-c1ccc([N+](=O)[O-])cc1`, the entry is “inactive”.
Same read-out and setting: as for `CCC[C@@H]1O[C@@H]2C[C@@H]3[C@H]4CCC5=CC(=O)C=C[C@@]5(C)[C@H]4[C@H](O)C[C@@]3(C)[C@@]2(C(=O)CO)O1`, the entry is “inactive”; as for `COc1ccc(NC(=O)c2ccc(COc3ccccc3)o2)cc1`, 2510 nM (active); as for `O=C(c1cnccn1)N1CCC[C@@]2(CCN(Cc3cc(C(F)(F)F)cc(C(F)(F)F)c3)C2)C1`, “inactive”.
On the same count and under the same terms, as for `CCC1CC2CC(NC(C)=O)C1C2` (stereo not given), the entry is “inactive”; as for `COc1ccccc1NC(=O)Nc1nc(-c2cccnc2)nc2ccccc12`, 2510 nM (active).
For `C(=C1/CCCC2=C1Nc1ncnn1C2c1ccccc1)/c1ccccc1` (stereo not given), the concentration at half-maximal activity (AC50) was 10000 nM (active).
Regarding `CC1=N/C(=C\c2ccc([N+](=O)[O-])cc2)C(=O)N1c1ccc(Cl)cc1`, the AC50 result was “inactive”.
Turning to `COc1ccccc1CNc1ccnc(-c2ccc3c(c2)OCO3)n1`, the AC50 was 631 nM (active).
Still for that read-out and setting: as for `NC(=O)c1ccc(NC(=O)C2CCCO2)cc1` (stereo not given), the entry is “inactive”.
As to `CC1CCCC(NC(=O)C2CCN(S(=O)(=O)N3CCOCC3)CC2)C1C` (stereo not given), the AC50 entry was “inactive”.
`O=c1cnc2cnc(N3CCOCC3)nc2n1CCc1ccccc1`: the AC50 was 3160 nM (active).
The same measure, in the same setting: as for `COc1ccccc1-c1ccc2ncnc(NCc3cnc(C)cn3)c2c1`, the figure is 6310 nM (active); as for `Cc1ccc(C(=O)N2CCN(c3cc(=O)[nH]nc3-c3ccccc3)CC2)cc1`, “inactive”.
On the same count and under the same terms, as for `O=C1c2ccccc2C(=O)N1CC1c2ccccc2CCN1S(=O)(=O)c1ccccc1` (stereo not given), the entry is “inactive”.
Consider `COC(=O)C/C=C\[C@H](C)[C@@H](OC)c1ccccc1Br`, for which the activity, negative = inhibition is -0.474% [at 11.4 µM] (inactive).
`Cc1ccc(OCC(=O)NNC(=O)C2CCN(c3ncccn3)CC2)cc1`: the AC50 result was “inactive”.
Still for that read-out and setting: as for `CCCC[C@H]1C[C@@H]1[C@@H]1N(P(=O)(c2ccccc2)c2ccccc2)C[C@@](O)(c2ccccc2)CC12CC2`, the entry is “inactive”.
As to `N[C@@H](Cc1ccnnc1)C(=O)O`, the activity, negative = inhibition is -10.6% [at 2.29 µM] (inactive).
Consider `COC(=O)[C@H]1C[C@@H]1[C@H](NC(=O)Oc1ccc(F)cc1)c1ccccc1`, for which the concentration at half-maximal activity (AC50) was 1000 nM (active).
Same read-out and setting: as for `COc1ccc2c(c1OC)C(=O)OC2[C@H]1c2c(cc3c(c2OC)OCO3)CCN1C` (stereo not given in full), the entry is “inactive”; as for `COc1ccc(-c2nc3cnc(N4CCNCC4)nc3n(C3CC3)c2=O)cc1`, 6310 nM (active).
The same measure, in the same setting: as for `O=C(Nc1cc(C(F)(F)F)ccc1-n1cncn1)c1ccc(Br)cc1`, the figure is 562 nM (active); as for `Cc1ccc(Oc2ccccc2/C=C2\SC(=O)N(C)C2=O)cc1`, 3160 nM (active); as for `NS(=O)(=O)c1ccc(N=Nc2cc3ccccc3c(C(=O)O)c2O)cc1`, 1000 nM (active).
Take `CS[C@@H](CC(=O)O)C(=O)O`: the activity, negative = inhibition was 6.13% [at 11.4 µM] (inactive).
As for `CCNc1ncc2nc(C)c(=O)n(CCc3ccccc3)c2n1`, the AC50 was 1580 nM (active).
As to `Nc1ncnc2nn([C@H]3O[C@@H](CO)[C@@H](O)[C@H]3O)nc12`, the activity, negative = inhibition is -11.4% [at 11.4 µM] (inactive).
As for `NC(=O)C1(NC(=O)[C@@H]2CC3(CC(c4cccc(NC(=O)c5cc([N+](=O)[O-])cc([N+](=O)[O-])c5)c4)=NO3)CN2C(=O)c2ccccc2)CC1` (stereo not given in full), the AC50 result is “inactive”.
With `CCOC(=O)N1CCN(C(=O)c2oc3ccc(S(=O)(=O)N4CCCCC4)cc3c2C)CC1`, the AC50 entry is “inactive”.
The same measure, in the same setting: as for `Cc1cccc(CSCCNC(=O)c2ccc(N(C)S(=O)(=O)c3ccccc3)cc2)c1`, the entry is “inactive”; as for `CN(C)Cc1ccccc1-c1cc(Nc2ccccc2)ncn1`, 15800 nM (active); as for `CCOC(=O)CSc1nc2c(cnn2-c2ccc(C)cc2)c(=O)[nH]1`, 562 nM (active).
Same read-out and setting: as for `CCOC(=O)CN(C(=O)CCC(=O)Nc1cc(C)on1)C(C(=O)NC1CCCC1)c1cccnc1` (stereo not given), the entry is “inactive”.
Turning to `COc1cc(O)oc1C=Nc1ccc(Cl)cc1`, the concentration at half-maximal activity (AC50) was 2240 nM (active).
Still for that read-out and setting: as for `O=[N+]([O-])c1ccc(N2CCC(=NOCc3ccc(Cl)cc3)CC2)cc1`, the entry is “inactive”.
Turning to `COc1ccc(C)cc1NC(=O)CCC(=O)Nc1nnc(C(F)(F)F)s1`, the AC50 entry was “inactive”.
On the same count and under the same terms, as for `CCCCCc1nc2c(=O)[nH]c3ccccc3c2o1`, the figure is 398 nM (active); as for `COc1ccccc1-c1cc(Nc2ccc(F)cc2)ncn1`, 2000 nM (active).
On the same count and under the same terms, as for `Cc1nn(C(C)C(=O)N2CCc3ccccc32)c(C)c1[N+](=O)[O-]` (stereo not given), the entry is “inactive”.
On the same count and under the same terms, as for `CC(C)(C)n1nnnc1C(c1cccnc1)N(Cc1ccccc1)Cc1ccco1` (stereo not given), the entry is “inactive”.
For `Cn1c(=S)c2[nH]c(SCCN3CCCC3)nc2n(C)c1=O`, the activity, negative = inhibition was -29.7% [at 2.29 µM] (inactive).
With `COC(=O)[C@@]1(Cc2ccc(OC)cc2)[C@H]2c3cc(C(=O)N4CCCC4)n(Cc4cc(F)cc5c4OCOC5)c3C[C@H]2CN1C(=O)c1ccccc1`, the AC50 entry was “inactive”.
Regarding `Cc1nnc(S(=O)(=O)c2ccc(N=Nc3c(N)nc(N)nc3N)cc2)s1`, the activity, negative = inhibition is -10.2% [at 2.29 µM] (inactive).
For `Clc1cccc(Nc2nnc(-c3ccccc3)c3ccccc23)c1`, the concentration at half-maximal activity (AC50) was 1260 nM (active).
The same measure, in the same setting: as for `COc1ccccc1-c1cncnc1NCCNC(C)=O`, the entry is “inactive”; as for `C[C@H](NC(=O)c1ccc(Cl)c(Cl)c1)c1ccc(-c2ccccc2)cc1`, 631 nM (active).
Regarding `Cc1ccc(NC(=O)CN2C(=O)S/C(=C\c3cccn3C)C2=O)cc1`, the AC50 entry was “inactive”.
Same read-out and setting: as for `OCCCCNCc1ccc(OCc2ccccc2Cl)cc1`, the figure is 5010 nM (active); as for `CCOC(=O)Nc1ccc(S(=O)(=O)NCc2ccccc2)cc1`, “inactive”; as for `CC12c3ccccc3C(c3ccccc31)C1C(=O)N(Cc3cccnc3)C(=O)C12` (stereo not given), “inactive”.
In the case of `Clc1ccccc1CNCC1CCC(CNCc2ccccc2Cl)CC1` (stereo not given), the AC50 entry was “inactive”.
Take `CC(=O)N1CCC2(CC1)CN(c1ccccn1)C2`: the AC50 entry is “inactive”.
On the same count and under the same terms, as for `CCOC(=O)c1sc2nc3c(cc2c1N)COC(C)(CC)C3` (stereo not given), the figure is 25100 nM (active).
On to `CCCCC(=O)NCCc1c(Cc2ccccc2)[nH]c2ccccc12`, for which the half-maximal activity concentration (AC50) was 3160 nM (active).
Still for that read-out and setting: as for `CCCC1CCC(c2ccc(C(N)=O)cc2)CC1` (stereo not given), the entry is “inactive”; as for `C=C[C@@]1(C)CC(=O)[C@@]2(O)[C@@]3(C)[C@@H](O)CCC(C)(C)[C@@H]3[C@H](OC(=O)CCN(C)C)[C@H](OC(C)=O)[C@@]2(C)O1`, “inactive”.
On the same count and under the same terms, as for `COc1ccc(-c2cc(C3CCN(c4cc(Cl)nc(N)n4)CC3)[nH]n2)cc1`, the figure is 15800 nM (active).
Still for that read-out and setting: as for `CC1CCCN(CCCNC(=O)C2CC(=O)N(c3ccc(F)c(Cl)c3)C2)C1` (stereo not given), the entry is “inactive”; as for `CN=C(N)/N=C(\N)Nc1cc2ccccc2c2ccccc12`, 251 nM (active); as for `N=C(N)c1ccc(N=Nc2c(O)ccc3c2[nH]c2ccccc23)cc1`, 1580 nM (active).
Turning to `Cc1ccc(OCc2ccc(C(=O)Nc3nccs3)o2)cc1C`, the AC50 is 631 nM (active).
Regarding `CCOc1ccc(CC(=O)Nc2sc(Cc3ccccc3)c(C)c2C(N)=O)cc1OCC`, the AC50 entry is “inactive”.
Still for that read-out and setting: as for `C=CC(=O)NC(NC(=O)C=C)c1ccc(Br)cc1`, the entry is “inactive”.
Same read-out and setting: as for `COc1ccc2cc(C(=O)Nc3ccc(F)cc3)sc(=O)c2c1OC`, the figure is 1120 nM (active); as for `COc1ccc2[nH]cc(CCNc3ccnc(-c4ccccc4Cl)n3)c2c1`, 398 nM (active); as for `C=CCNc1nc(-c2ccc(Cl)cc2)cs1`, 2240 nM (active).
Same read-out and setting: as for `Cc1oc2c(C)c(O)ccc2c(=O)c1-c1ccc2ccccc2n1`, the figure is 2240 nM (active); as for `O=C(OC1CCN(c2ccc([N+](=O)[O-])cc2)CC1)c1ccccc1`, “inactive”; as for `CC(C)NC(=O)N1CCCC2(CCN(C(=O)c3ccco3)CC2)C1`, “inactive”.
Turning to `O=C(OC[C@@H](O)CO)c1ccccc1Nc1ccnc2cc(Cl)ccc12`, the AC50 is 5010 nM (active).
For `CCCNC(=O)OC[C@@H]1O[C@H](CCO/N=C(\C)CCN2CCc3nc(-c4ccccc4)c(-c4ccccc4)cc3C2)C=C[C@@H]1Oc1ccc(OC)cc1`, the activity, negative = inhibition was -4.45% [at 11.4 µM] (inactive).
On to `COc1cc(C2C(=O)N(C3CCCC3)CC(=O)N2Cc2ccco2)ccc1OC(C)C` (stereo not given), for which the AC50 result was “inactive”.
The same measure, in the same setting: as for `C=C(CC)C(=O)c1ccc(OCC(=O)O)c(Cl)c1Cl`, the entry is “inactive”; as for `CCOc1ccc2nc3cc(N=Nc4ccc(N)nc4N)ccc3c(N)c2c1`, 794 nM (active).

One may read the AC50 as the midpoint of the concentration-response curve, whichever way the signal moves.

These data come from PubChem BioAssay AID1851 (National Center for Advancing Translational Sciences (NCATS), 2009).
